High-throughput results from PubChem BioAssay.
p53ts 32C kill – p53ts cell cytotoxicity, permissive temperature; H1299-p53A138V at 32C, ATP luminescence viability, 24 h; Potency, µM (titrated, usually from 46.1 µM), for the others: at the highest dose activity change, negative = cytotoxicity, actives largely listed as cytotoxic; 0.93% of 130,000 active;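 also: 0% = DMSO and -100% = full killing by reference compound; nearly all actives have a fitted effect of over 55% in size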
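Viability by ATPlite luminescence after 24 h compound treatment (up to 46 uM) at the permissive 32C. Cells are H1299 carrying p53 A138V. Scale runs from DMSO basal to 100 uM tamoxifen as full kill; AC50 from Hill fits.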
Luciferase inh – firefly luciferase inhibition. purified firefly luciferase, luminescence, 8 min. 2.2% of 72,000 active. P08659. Potency, µM (highest dose often 57.1 µM), for inactives: top-dose activity change, negative = inhibition, hits mostly inhibitors; also: % is scaled to controls: 0 for no effect and ±100 for the full control effect; nearly all actives have a fitted effect of over 40% in size
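Titration-based qHTS; buffer 50 mM imidazole pH 7.2, 50 mM KCl, 7 mM MgCl2, 10 uM ATP, 0.01% Tween 20, 0.05% BSA; luciferase/luciferin detector mix added after compound; 8 min, ambient; luminescence.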
Peg3 imprint – induces erasure of genomic imprints in mouse ES cells; 0.02% of 110,000 active; AID 1948; Potency, µM (top dose mostly 60.7 µM), inactives show top-dose activity change, positive = activation, most hits filed as activators; mouse ES Peg3-LacZ reporter, beta-gal luminescence, 40 h
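Each well holds 300 Peg3LacZ-Neo (maternal) female ES cells incubated 40 h at 37C, 5% CO2. LacZ is measured by BetaGlo luminescence, with AC50 and maximum efficacy derived from dose-response curves.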
Tau fil binding – tau filament binding; P10636; Potency, µM (highest dose often 57.1 µM), for the others: at the highest dose activity change, negative = inhibition; 2% of 71,000 active; AID 596; recombinant tau filaments, thioflavin S fluorescence, 15 h; filaments grown with octadecylsulfate alongside compound;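 also: % is scaled to controls: 0 for no effect and ±100 for the full control effect; actives lower thioflavin S fluorescence by blocking filaments or displacing dye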
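ThS-based fibril read: tau 1 uM final, inducer ODS 30 uM final, 37 C for 15 h, ex 450/em 510 nm.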
p53ts 39C tox – cytotoxicity in p53ts cells at nonpermissive temperature; 1.5% of 130,000 active; Potency, µM (titrated, usually from 46.1 µM), inactives show at the highest dose activity change, negative = cell killing, hits mostly cytotoxic; H1299-p53A138V viability at 39C, ATP luminescence, 24 h; also: % is scaled to controls: 0 for no effect and ±100 for the full control effect; nearly all actives have a fitted effect of over 55% in size
* marks the source's active call; other numbers are inactive results; ? = inconclusive; nt = no result shown; [ ] = remark or other dose. A selection: hits, their analogues and other compounds. The true share with any hit is near 3.4%. Calls follow the shape of the dose curve; as a rule, active = well fitted curve in the direction sought with a large enough effect; inconclusive = small, poorly fitted or top-dose-only effect, or another doubt; inactive = no such curve, though single readings can be large; an effect the other way counts as inactive or inconclusive. Potency is read from the fitted curve at half-maximal effect.

SMILES	p53ts 32C kill	Luciferase inh	Peg3 imprint	Tau fil binding	p53ts 39C tox
O=C(CCCSc1nc(-c2ccco2)cc(C(F)(F)F)n1)Nc1ccc2c(c1)OCO2	11%	-2%	-8%	25µM*	-15%
Cc1cc(N2CCCCC2)n2ncc(-c3ccccc3)c2n1	13µM*	4µM*	-25%	-10%	?
CC(=O)c1cccc(Nc2cc(C)nc3nc(Cc4ccccc4)nn23)c1	-4%	nt	-4%[10.9 µM]	nt	-24%
COc1ccc2oc(=O)c(-c3csc(/C(C#N)=C/c4ccc(F)cc4)n3)cc2c1	-5%	nt	?	nt	13%
CC1=C(C(=O)OCc2ccccc2)C(C2CCCCC2)NC(=O)N1CCCCCC(=O)O (configuration not stated)	13%	nt	-13%	-12%	7%
Cc1[nH]c2ccccc2c1C1(O)C(=O)N(Cc2ccccc2)c2ccc(Br)cc21 (configuration not stated)	-20%	nt	-10%[10.9 µM]	nt	13µM*
CCC(C)c1ccc(OCC(=O)Nc2cccc(-c3nc4ncccc4o3)c2)cc1 (configuration not stated)	?	nt	-17%[10.9 µM]	nt	?
CCc1cccc(C)c1NC(=O)Cn1nc(C)n2cccc2c1=O	-4%	nt	-8%[10.9 µM]	nt	13µM*
CC(=O)n1nc(-c2ccco2)nc1SCc1ccccc1	13µM*	-17%	1%	25µM*	?
Cc1ccc(NC(=O)Cn2c(=O)n(-c3ccc(C)cc3)c(=O)c3ccc(C(=O)NCc4ccccc4Cl)cc32)cc1	6.3µM*	nt	-25%[10.9 µM]	nt	1.3µM*
CCN(CC)c1ccc(N)cc1	4%[1.84 µM]	nt	-21%	13µM*	23%
O=C(/C=C/Nc1cccc(O)c1)c1ccccc1	4µM*	2µM*	-81%	-5%	7.9µM*
C(=C\c1ccccc1)/CN1CCN(c2ncnc3c2oc2ccccc23)CC1	10µM*	13µM*	-84%	11%	13µM*
COc1cccc(NC(=O)CNC(C)CCC(C)C)c1 (configuration not stated)	-6%	4%	-21%	20µM*	-16%
C=CCn1c(N)c(-c2nc3ccccc3n2C)sc1=S	-1%	-1%	-13%	16µM*	10%
Cn1cnc2cc(NC(=O)c3ccco3)ccc21	16µM*	-26%	-30%	-4%	7.9µM*
CCOCCCNC(=O)c1ccc2c(c1)OCO2	-7%	-2%	-14%	-2%	-7%
CN(c1cccc(NC(=O)Nc2cccc(Cl)c2)c1)S(C)(=O)=O	-20%	10µM*	6%	6%	-24%
CC1CCc2c(sc(NC(=O)C3c4ccccc4Oc4ccccc43)c2C#N)C1 (configuration not stated)	18%	nt	-5%[10.9 µM]	nt	3%
COc1cccc(C(=O)Nc2nc3nc(-c4ccccc4)cc(=O)n3[nH]2)c1	-1%	nt	-12%[10.9 µM]	nt	-21%
CCc1ccc(OC(=O)c2ccn(CC)n2)cc1	-2%	13µM*	-9%	1%	-3%
Cc1cccc(NC(=O)Nc2ccc(F)cc2)n1	-25%	nt	-17%[10.9 µM]	nt	-27%
Cc1cc(N2CCCCC2)n2ncc(-c3ccc(Cl)cc3)c2n1	-4%	13µM*	-8%	-10%	-3%
O=C(O)[C@@H]1C[C@H](C(=O)O)N1	nt	nt	0%	nt	nt
COc1ccc(NC(=O)C2CCCN(S(=O)(=O)c3cccc4nonc34)C2)c(OC)c1 (configuration not stated)	-2%	3%	-14%	-26%	6%
SMILES	p53ts 32C kill	Luciferase inh	Peg3 imprint	Tau fil binding	p53ts 39C tox
CC(C)OCCCN1C(=O)c2[nH]nc(-c3ccccc3O)c2C1c1cccc(OCc2ccccc2)c1 (configuration not stated)	?	nt	-11%[10.9 µM]	nt	?
CCCCN(CC)S(=O)(=O)c1ccc(C(=O)Nc2nnc(CSC)o2)cc1	-26%	3%	-30%	-2%	25µM*
COc1cc(NS(=O)(=O)c2cc(Br)cc3c2N(C(=O)C2CC2)CC3)cc(OC)c1	10µM*	nt	-24%[10.9 µM]	nt	13µM*
COc1ccc(CNC(=O)c2nc(SC(C)C)ncc2Cl)cc1	1%	nt	4%[10.9 µM]	nt	-24%
O=C(OCC(=O)N1CCc2ccccc21)c1ccccc1	-9%	20µM*	-12%	-3%	-6%
O=C(Nc1c(-c2ccccc2)nc2ccccn12)c1ccco1	13%	-1%	-4%	4%	-4%
O=C(CCSCc1cnn(-c2ccccc2)c1-n1cccc1)NCc1ccc(Cl)cc1	6%	nt	-11%[10.9 µM]	nt	?
